Data reported in PubChem BioAssay (EPA / NIEHS).
Several values for one entry are separate records, joined by “and”; a condition that tells them apart may be missing. Equal values may be shown once. Inconclusive results are not listed. A structure can be active in one record and inactive in another. Activity calls are given as the source filed them. Rule for the calls: active = hit-call score of the fitted dose curve at least 0.9, where 1 is the maximum; inconclusive = response in the unintended direction; inactive = score below 0.9.

Biological target: Estrogen receptor beta (Homo sapiens) (UniProt Q92731)
Sequence (Q92731 whole entry, looked up): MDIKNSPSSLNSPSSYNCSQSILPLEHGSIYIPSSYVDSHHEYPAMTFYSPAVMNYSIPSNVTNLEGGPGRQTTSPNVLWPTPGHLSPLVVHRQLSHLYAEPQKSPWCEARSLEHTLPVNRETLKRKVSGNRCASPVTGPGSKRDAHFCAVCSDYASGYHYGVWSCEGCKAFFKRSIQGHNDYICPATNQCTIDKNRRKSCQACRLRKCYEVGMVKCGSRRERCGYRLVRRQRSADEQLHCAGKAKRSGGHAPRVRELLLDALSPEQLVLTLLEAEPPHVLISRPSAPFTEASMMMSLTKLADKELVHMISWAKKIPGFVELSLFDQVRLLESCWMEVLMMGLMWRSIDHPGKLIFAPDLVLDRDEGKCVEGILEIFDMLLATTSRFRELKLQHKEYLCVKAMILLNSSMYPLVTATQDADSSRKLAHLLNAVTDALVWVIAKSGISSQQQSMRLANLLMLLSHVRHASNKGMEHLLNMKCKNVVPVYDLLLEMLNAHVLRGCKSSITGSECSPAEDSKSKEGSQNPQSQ
Assay: OT_ER_ERbERb_0480: Odyssey Thera (OT) 8-hour HEK293T Protein-Complementation Assay for Estrogen Receptor-beta/-beta Homodimer (AID 2283357)
Description: OT_ER_ERbERb_0480 is a cell-based assay that uses HEK293T, a human kidney cell line, with measurements taken at 8 hours after chemical dosing in a 384-well plate.OT_ER_ERbERb_0480 is one of one assay component(s) measured or calculated from the OT_ER_ERbERb_0480 assay. It is designed to make measurements of protein fragment complementation, a form of binding reporter, as detected with fluorescence intensity signals by Protein-fragment Complementation technology.Data from the assay component OT_ER_ERbERb_0480 was analyzed into 1 assay endpoint. This assay endpoint, OT_ER_ERbERb_0480, was analyzed in the positive analysis fitting direction relative to DMSO as the negative control and baseline of activity. Using a type of binding reporter, measures of receptor for gain-of-signal activity can be used to understand the binding at the pathway-level as they relate to the gene ESR2. Furthermore, this assay endpoint can be referred to as a primary readout, because the performed assay has only produced 1 assay endpoint. To generalize the intended target to other relatable targets, this assay endpoint is annotated to the nuclear receptor intended target family, where the subfamily is steroidal.
Protein-fragment complementation assay, or PCA, is a method for the identification and quantification of protein-protein interactions. In the PCA, the proteins of interest ("bait" and "prey") are each covalently linked to fragments of a third protein (e.g. DHFR, which acts as a "reporter"). Interaction between the bait and the prey proteins brings the fragments of the reporter protein in close proximity to allow them to form a functional reporter protein whose activity can be measured. The OT ER beta / ER beta assay is a homodimer PCA of the ligand binding domain (LBD; amino acids 310-547) of human ER beta stably expressed in HEK293T cells. […] Cells are fixed in 4 percent formaldehyde and stained with Draq5 (BioStatus) to identify cells prior to signal detection. Fluorescent signal in the basal state of the assay is very low and is primarily punctuate and cytoplasmic. Modulation of this assay is quantified as an increase in mean fluorescence intensity in the nucleus (for agonists) or in the nucleus and cytoplasm (antagonists) relative to vehicle controls, and can be quantified on a high content imaging device or a laser scanning cytometer. The latter instrument is favored for this assay because of the rapid mode of data acquisition, the ability to acquire data from the entire cell population in a well (as opposed to a fraction of the well on the high content devices) and the larger dynamic range typically achieved with this instrument. To assess sensitivity of the ER beta/ER beta LBD assay to ligand, cells were treated with the ER agonist 17- beta-estradiol (E2) in 10-point concentration- response format for 8 hours and monitored response on a laser scanning plate cytometer (Acumen eX3; TTP Lab Tech).

SMILES	outcome	AC50
OCCC(F)(F)C(F)(F)C(F)(F)C(F)(F)C(F)(F)C(F)(F)F	inactive	–
Oc1cccc(O)c1	inactive	–
CCCCCCCCCCCCN1CCCC1=O	inactive	–
O=C(O)Cc1cc(I)c(Oc2cc(I)c(O)c(I)c2)c(I)c1	inactive	–
CCOC(=O)CC(O)(CC(=O)OCC)C(=O)OCC	inactive	–
CCCCCCCCCCCCCCCS(=O)(=O)Oc1ccccc1	inactive	–
Oc1cc2ccccc2c2ccccc12	inactive	–
CC(C)(C)c1cc(C(C)(C)C)c(O)c(C(C)(C)C)c1	–	29.3 µM (active)
CC(C)(C)c1ccc(O)c(C(C)(C)C)c1	inactive	–
CC[C@H](C)[C@@H](C(=O)O)n1sc2ccccc2c1=O	inactive	–
CCc1nn(C2CCCCC2)c2cc(C3(C#N)CCC(C(=O)O)CC3)ccc12 (stereo not given)	inactive	–
CCCCCCCC(=O)O	–	50 µM (active)
CCCCCCC(=O)O	inactive	–
Cc1cc(CCN2CCN(c3nsc4ccccc34)CC2)cc2c1NC(=O)CC2(C)C	inactive	–
OC1CCC(C2CCCCC2)CC1 (stereo not given)	inactive	25.6 µM (active) and 31.9 µM (active) and 26.9 µM (active)
CCc1ccc(CCOc2ccc(CC3SC(=O)NC3=O)cc2)nc1 (stereo not given)	inactive	–
CCCCC(CC)COC(=O)CCCCC(=O)OCc1ccccc1 (stereo not given)	inactive	–
NC(=O)N(O)[C@@H]1C=C[C@H](Oc2cccc(Oc3ccc(F)cc3)c2)C1	–	50 µM (active)
O=C(O)c1ccccc1C(c1ccc(O)cc1)c1ccc(O)cc1	inactive	–

SMILES	outcome	AC50
C#C[C@]1(O)CC[C@H]2[C@@H]3CCC4=CC(=O)CC[C@@H]4[C@H]3CC[C@@]21C	inactive	25.7 µM (active) and 31.6 µM (active) and 17.8 µM (active)
CCCCCCCCCCCCc1ccccc1S(=O)(=O)O	inactive	–
CN1CCC[C@H]1c1cccnc1	inactive	–
C[C@@H]1C[C@H]2[C@@H]3CCC4=CC(=O)C=C[C@]4(C)[C@@]3(F)[C@@H](O)C[C@]2(C)[C@@]1(O)C(=O)COP(=O)(O)O	inactive	–
CCCCC(CC)COC(=O)CCCCC(=O)OCC(CC)CCCC (stereo not given)	inactive	–
COc1ccc([N+](=O)[O-])cc1N	inactive	–
CC(C)(C)CC(C)(C)c1ccc(O)c(-n2nc3ccccc3n2)c1	inactive	–
NC(=O)N1C(=O)C(C(=O)c2cc(Cl)cs2)c2cc(F)c(Cl)cc21 (stereo not given)	inactive	–
c1ccc2c(c1)Cc1ccccc1-2	inactive	–
CC(=O)CC(C)(C)O	inactive	–
CCN(CC)CCNc1ccc(CNC=O)c2sc3ccc(OC)cc3c(=O)c12	inactive	–
CN1CCN(c2ccccc2/C=C2\SCCN(c3ccc(Cl)c(Cl)c3)C2=O)CC1	inactive	–
CCCOC(=O)c1ccc(O)cc1	–	7.31 µM (active)
C=C(C)C(=O)OCCC(F)(F)C(F)(F)C(F)(F)C(F)(F)C(F)(F)C(F)(F)F	inactive	–
OCCC(F)(F)C(F)(F)C(F)(F)C(F)(F)C(F)(F)C(F)(F)C(F)(F)C(F)(F)F	inactive	–
Nc1cccc2c(N)cccc12	inactive	–
CCCCCCCCOC(=O)CCCCCCCCC(=O)OCCCCCCCC	inactive	–
CN(C)C=O	inactive	–
ClC1=C(Cl)C(Cl)(Cl)C(Cl)=C1Cl	inactive	–
